High-throughput results as filed in PubChem BioAssay.
An excerpt weighted towards active compounds, which were near 11% of everything screened.
PNC inhibitor – perinucleolar compartment assembly inhibition; PC3M PTB-GFP, PNC prevalence imaging, 16 h; stronger effect = lower value; activity change (PNC), negative = inhibition, % at 10 µM; 140,000 compounds, 3.1% hits;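 active = readout at or below -70, meaning at least 70% loss of cells showing the perinucleolar compartment, a nuclear body marking cancer cells; inconclusive = readout between -30 and a set limit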;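 also: plate controls were DMSO wells for no effect and camptothecin positive control wells for full effect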
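PC3M cells stably expressing PTB-GFP, 750–1000 cells/well, treated 16 h at 37 °C with compound (23 nl of library stock), in duplicate. After paraformaldehyde fixation and Hoechst stain, imaged at 20x; PNC prevalence scored by image analysis.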
HPGD block – inhibitors of human 15-hydroxyprostaglandin dehydrogenase (HPGD); AID 894; Potency, µM, without a hit: top-dose activity change, negative = inhibition, usual class: inhibitors; purified HPGD, NADH fluorescence kinetic, PGE2 substrate; 150,000 compounds, 4.3% hits; also: potency is read from the fitted curve at half-maximal effect
Target sequence (P15428 whole entry, looked up): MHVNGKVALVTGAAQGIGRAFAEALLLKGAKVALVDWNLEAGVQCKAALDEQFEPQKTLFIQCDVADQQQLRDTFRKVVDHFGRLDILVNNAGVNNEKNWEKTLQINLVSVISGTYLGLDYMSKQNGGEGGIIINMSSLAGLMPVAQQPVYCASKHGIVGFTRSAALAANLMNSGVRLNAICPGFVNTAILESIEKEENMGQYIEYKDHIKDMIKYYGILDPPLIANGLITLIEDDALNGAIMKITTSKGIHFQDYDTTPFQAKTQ
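NADH formation kinetics: reaction with 30 uM PGE2 and 1 mM NAD+ (final), 20 nM enzyme, Tris-HCl pH 8 with Tween 20, after 15 min compound preincubation at room temperature. Fluorescence change, last versus first of five reads.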
ALDH1A1 block – inhibitors of human aldehyde dehydrogenase 1A1; Purified ALDH1A1, NADH fluorescence, propionaldehyde substrate; Potency, µM (top dose mostly 75.3 µM), for the others: at the top dose activity, negative = inhibition, actives largely listed as inhibitors; 220,000 compounds, 7.3% hits;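 also: potency is read from the fitted curve at half-maximal effect; plate controls were no enzyme wells and a reference inhibitor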
* marks the source's active call; other numbers are inactive results; ? = inconclusive; nt = no result given; [ ] = another dose, or the depositor's remark. Unless noted, calls follow the shape of the dose curve; as a rule, active = well fitted inhibition curve with a large enough effect (not every such curve was filed as active); inconclusive = small, poorly fitted or top-dose-only effect, or another doubt; inactive = no such curve, though single readings can be large or run the other way. Unless noted, % is scaled to controls: 0 for no effect and ±100 for the full control effect.

SMILES	PNC inhibitor	HPGD block	ALDH1A1 block
COc1ccc(NCC(=O)Nc2ccc(C#N)cc2)cc1Cl	6	-16%	10µM*
COc1ccc(C(=O)/C(=C/c2cccs2)c2nc3ccccc3o2)cc1	68	35µM*	2µM*
CC1CCN(C(=O)Cn2c(=O)oc3ccccc32)CC1	?	-1%	4%
COc1cccc(OCc2nnc(SCC(=O)N3c4ccccc4Sc4ccc(Cl)cc43)o2)c1	-9	-20%	10µM*
CC(=O)c1c(C(C)=O)c(C)n(-c2ccc3ncccc3c2)c1C	nt	nt	8%
CC1(C)C(=O)Nc2ccccc2N1C(=O)COC(=O)C1CCCCC1	-6	2%	?
Cc1ccc(NC(=O)CSC2=C(C#N)C(c3ccco3)C3=C(CCCC3=O)N2)cc1 (stereo not drawn)	13	?	?
Nc1[nH]nc2nc3ccccc3cc12	nt	nt	-1%
COc1cc(O)oc1C=Nc1ccc(Oc2ccccc2)cc1	?	-27%	?
Cc1ccc2c(CC(=O)OCc3nc(N)nc(Nc4ccccc4C)n3)coc2c1	?	-17%	-4%
CN1[C@@H]2CC[C@H]1CC(OC(c1ccccc1)c1ccccc1)C2 (stereo partly drawn)	nt	-6%	7%[13.5 µM]
N#CCC(=O)Nc1cc(C(F)(F)F)ccc1N1CCOCC1	nt	nt	11%
CCNC(=O)NC(=O)C(C)OC(=O)C1CCN(S(=O)(=O)c2ccc(C)c(C)c2)CC1 (stereo not drawn)	?	-15%	8%
O=[N+]([O-])c1ccc(N2CCN(S(=O)(=O)c3ccccc3)CC2)cc1NCc1cccnc1	?	-5%	10%
Cc1ccc(SCC(=O)Nc2ccc(S(=O)(=O)Nc3nccs3)cc2)cc1	?	-23%	?
O=C1c2cccnc2C(Nc2ccccc2Br)N1Cc1ccco1 (stereo not drawn)	nt	nt	25µM*
CCN(CC)C(=O)Cn1cc(SCC(=O)NC2CCCC2)c2ccccc21	nt	nt	-8%
O=C(CSc1ncnc2c1nnn2-c1ccc(F)cc1)N1CCN(c2ccccc2)CC1	nt	-11%	?
COc1cc(O)oc1C=Nc1ccc(Cl)cc1	56	-13%	?
O=C(NCc1ccc2c(c1)OCO2)c1ccc(=O)[nH]c1	-17	-9%	0%
CCCS(=O)(=O)c1nc(S(=O)(=O)c2ccc(C)cc2)c(NCc2ccco2)s1	3	-5%	?
CC1CCCN(C(=O)CSCC(=O)N=c2sc3ccccc3n2C)C1 (stereo not drawn)	-1	?	-15%
CCCc1cc(N2CCN(c3ccccn3)CC2)n2nc(C)c(-c3ccccc3)c2n1	-2	?	?
COc1ccc(/C=C(\NC(=O)c2ccccc2)C(=O)OCC2CCCN3CCCCC23)cc1OC (stereo not drawn)	nt	nt	1%
Cc1ccc(S(=O)(=O)Nc2ccccc2C=O)cc1	nt	-9%	6%[13.5 µM]
SMILES	PNC inhibitor	HPGD block	ALDH1A1 block
COc1cc(O)c(NC(C)=O)c2nonc12	-88*	-4%	-4%
CC(C)(C)C(=O)Nc1nnc(SCC(=O)NCc2ccco2)s1	-12	-5%	7%
O=C(NCCCn1ccnc1)c1sc2cccc(F)c2c1Cl	6	-19%	28µM*
Nc1ccc(S(=O)(=O)c2ccc(Cl)cc2)cc1	29	-26%	3%
Cc1ccc(NC(=O)C2CC=CCC2C(=O)N2CCCCC2)cc1 (stereo not drawn)	-9	-3%	3%
OCCOCCOc1cccc2[nH]ccc12	nt	nt	13%
Cc1ccc(C(=O)NC(c2ccccc2)C(Cl)Cl)cc1 (stereo not drawn)	0	-13%	-13%
CCSC(=S)Nc1c(C)n(C)n(-c2ccccc2)c1=O	nt	nt	-15%
Cc1cc(C)c(NC(=O)CSc2nnc(-c3ccncc3)n2Cc2ccco2)c(Cl)c1	?	-11%	-9%
CC(C)N(CC#CCC1(O)c2ccccc2-c2ccccc21)CCO	7	-9%	20µM*
Cc1ccccc1NC(=S)NNc1ncc(C(F)(F)F)cc1Cl	-6	-13%	10µM*
O=C(NNS(=O)(=O)c1ccc(Cl)cc1)c1cnn(-c2ccccc2)c1-n1cccc1	74	-9%	2µM*
CCOc1ccc(NC(=O)CSCc2cnn(-c3ccccc3)c2-n2cccc2)cc1	-8	-8%	-9%
CCCn1c(C(O)c2ccc3c(c2)OCO3)nc2ccccc21 (stereo not drawn)	-100*	-7%	-3%
COc1ccc(CNC(=O)c2sc(=S)n(-c3ccc(OC)cc3)c2N)cc1	?	32µM*	19µM*
CCOC(=O)C1CCCN(c2c(Nc3ccc(C)c(C)c3)c(=O)c2=O)C1 (stereo not drawn)	34	-20%	-12%
O=C1CC(=O)CC(c2ccccc2)C1	nt	nt	8%
CCCCNC(=O)/C=C/c1ccc(OC)c(Br)c1	?	25µM*	-1%
O=C(NCc1cccnc1)c1ccc(NC(=O)c2cccc([N+](=O)[O-])c2)cc1	nt	nt	19%
Cc1cc(C)c2[nH]c(=O)c(CN(CC3CCCO3)C(=S)Nc3ccccc3)cc2c1 (stereo not drawn)	3	-14%	?
O=C(CSc1nnnn1-c1cccc2ccccc12)Nc1ccc(N2CCOCC2)c(Cl)c1	61	-6%	1.8µM*
CCN1C(=O)[C@@H]2[C@H](C1=O)[C@@H]1C[C@H]3C(=O)N(CC)C(=O)[C@H]3[C@@H]3C1=C(C(=O)N1C(=O)O/C(=N\CC4CC4)[C@]31C)[C@@H]2C	nt	-6%	7%
Cc1cc(NCCO)nc(N2CCOCC2)n1	8	nt	?
CCN(CC)S(=O)(=O)c1ccc(-n2cnnn2)c(C)c1	-4	-5%	?
CCNc1ccc(P(=O)(c2ccccc2)c2ccccc2)cc1	nt	nt	4%
SMILES	PNC inhibitor	HPGD block	ALDH1A1 block
O=C(O)Cc1nc2nc3c(c(=O)n2[nH]1)CCCC3	-18	-16%	6%
CC1CCC/C(=C\Nc2ccc3c(c2)OCO3)C1=O (stereo not drawn)	18	?	13µM*
Cc1cccc(C)c1Nc1nnc(SC(C)C(=O)Nc2c(C)n(C)n(-c3ccccc3)c2=O)s1 (stereo not drawn)	30	-9%	-10%
O=S(=O)(c1ccc(Br)cc1)c1cnc2ccccc2n1	nt	nt	-1%
C/C(=N\NC(=O)c1cccnc1)c1c(O)cc(C)oc1=O	10	-18%	25µM*
Cc1ccc(C(=O)NCC(=O)OC(C)C(=O)NCCC2=CCCCC2)cc1C (stereo not drawn)	-17	3%	-4%
CCc1ccc(C(C)NC(=O)Cn2cnc3c(=O)n(C)c(=O)n(C)c32)cc1 (stereo not drawn)	-2	-11%	28µM*
COc1ccc(N2C(=O)C3CCCN3C2c2ccccc2OC)cc1 (stereo not drawn)	?	-14%	?
O=C(COC(=O)CCc1nc2ccccc2c(=O)[nH]1)Nc1ccc2c(c1)OCO2	nt	nt	0%
NC(=O)c1ccsc1NC(=O)COC(=O)CCOc1ccccc1	nt	nt	-4%
Cc1ccccc1C(=O)NNC(=S)Nc1cccc(C(F)(F)F)c1	-112*	-24%	18µM*
O=C(c1cnc(Cl)c(Cl)c1)N1CCC(Cc2ccccc2)CC1	nt	nt	-10%
Cn1c(SCC(=O)N2CCCc3ccccc32)nnc1-c1ccccc1	6	-8%	25µM*
CCOC(=O)Cn1c(=O)c2c(nc(N3CCCCC3)n2Cc2ccccc2)n(C)c1=O	-23	-10%	14µM*
